# Reference: PubChem BioAssay (NCI)
# This is part of a sample that, as a whole, favours compounds with a hit. Of some 83,000 tested, about 20% had one in any assay.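 The test compound was applied at a single concentration to cells in 96-well plates for 48 hours, and percent growth was recorded.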 Unmarked numbers belong to inactive results. Calls of active or inactive are those of the source. How the source made its calls: active means growth percent below 10; inactive means the rest.
# Tests used:
# Test in all cases: NCI-60 one-dose screen, 48 h (100 = growth as untreated, 0 = no growth, -100 = all killed)
# Settings in all cases: 10 µM unless noted
# DU-145 prostate = test system: DU-145 prostate
# K-562 leukemia = test system: K-562 leukemia
# MALME-3M melanoma = test system: MALME-3M melanoma
# MDA-MB-231 breast = test system: MDA-MB-231 breast
# RXF 393 renal = test system: RXF 393 renal
# SF-268 CNS = test system: SF-268 CNS
# SF-295 CNS = test system: SF-295 CNS
# SF-539 CNS = test system: SF-539 CNS
# UACC-257 melanoma = test system: UACC-257 melanoma
# M14 melanoma = test system: M14 melanoma
Structure (SMILES),growth (DU-145 prostate),growth (K-562 leukemia),growth (MALME-3M melanoma),growth (MDA-MB-231 breast),growth (RXF 393 renal),growth (SF-268 CNS),growth (SF-295 CNS),growth (SF-539 CNS),growth (UACC-257 melanoma),growth (M14 melanoma)
CCC[S@](=O)c1ccc2nc(NC(=O)OC)[nH]c2c1,106%,92.3%,104%,96.4%,115%,102%,99.9%,96.6%,69.3%,98.9%
Cc1nnc(/N=C2\NC(=O)/C(=C/c3ccsc3)S2)s1,98.7%,97.4%,80.8%,108%,99.8%,85.1%,85.9%,99.7%,108%,92%
O=C(O)CCNC1CCCCC1,112%,100%,144%,100%,137%,97.8%,131%,95.7%,20.9%,93.3%
COc1ccc(-c2cn(-c3ccc(Cl)cc3)c(=S)[nH]2)cc1OC,78.5%,75.9%,90.2%,53%,11%,96.1%,68.6%,85.6%,65.8%,4.41% (active)
CC(=O)c1ccc(NC(=O)CSc2nnc(-c3cc(-c4ccc(Cl)cc4)nc4ccccc34)o2)cc1,90%,63%,70.8%,53.7%,87.2%,82.4%,88.3%,74.2%,97.5%,77.6%
C=CCn1c(SCC(=O)Nc2ccc(C(=O)/C=C/c3cc(OC)c(OC)c(OC)c3)cc2)nnc1-c1ccccc1,76.7%,48.9%,91%,98.9%,97.8%,93.5%,92.6%,96.2%,81.4%,86.9%
O=C(Nc1nccs1)c1noc2ccccc12,107%,87.7%,96.8%,91.3%,110%,103%,101%,95.6%,90.6%,96%
O=C(O)c1cc(N=Nc2ccc(-c3ccc(N=Nc4c(S(=O)(=O)O)cc5ccc(Nc6ccccc6)cc5c4O)cc3)cc2)ccc1O,109%,91.3%,86%,98%,112%,93.1%,99.7%,108%,107%,106%
Cc1cnc(SCc2ccc(Cl)cc2)[nH]c1=S,100%,92.9%,95.8%,101%,132%,95.3%,95.5%,101%,102%,102%
COc1ccc2c(c1)Oc1nc(N)c(C#N)c(N)c1C2Sc1ccc(O)cc1 (stereo not given),105%,14.6%,70.8%,79.4%,90.8%,95%,104%,99.4%,105%,103%
CC(=O)Nc1c(C(=O)Nc2ccccc2)sc2nc3c(cc12)C(OC(C)=O)CCC3 (stereo not given),105%,72.1%,89.7%,101%,62.1%,97.5%,32.4%,95.8%,64.8%,90.3%
CCOC(=O)/C(=C/c1c(-c2ccccc2)[nH]c2ccccc12)C(=O)c1ccc(Cl)cc1,65.9%,5.66% (active),92.8%,63%,54.3%,56.1%,-15.3% (active),81.5%,77.2%,39.5%
Cc1nc2sc(C(=O)Nc3ccccc3Cl)c(N)c2cc1C(C)O (stereo not given),96.6%,22.5%,88.6%,80.9%,92.8%,86.7%,84.3%,85.1%,86.5%,58.9%
O=C1Nc2ccc(Cl)cc2/C1=N/c1nc(-c2ccc(Cl)cc2)cs1,26.2%,5.94% (active),22.2%,-22.8% (active),-19.7% (active),21.6%,14.3%,-6.26% (active),-2.07% (active),1.32% (active)
COC(=O)CCc1n(Cc2ccc3ccccc3c2)c2ccccc2[n+]1Cc1ccc2ccccc2c1,28%,9.25% (active),-34.5% (active),-39.4% (active),23.7%,12.1%,13.1%,16.3%,-28.2% (active),-25.5% (active)
C=C(C)[C@@H]1CC[C@]2(C(=O)OCCCC[P+](c3ccccc3)(c3ccccc3)c3ccccc3)CC[C@]3(C)[C@H](CC[C@@H]4[C@@]5(C)CC[C@H](OC(=O)C(Cl)Cl)C(C)(C)[C@@H]5CC[C@]43C)[C@@H]12,14.4%,-35.9% (active),-85.7% (active),-49.8% (active),-80.8% (active),-15.7% (active),-76.9% (active),-44.2% (active),-61% (active),-56.1% (active)
COc1ccc2nc(-c3ccc(OC)c(OC)c3)cc(-c3nnc(SCC(=O)Nc4ccc(/C(C)=N\O)cc4)n3-c3ccccc3)c2c1,83.1%,63.5%,110%,40.2%,79.1%,78.1%,92.9%,81.3%,88%,92.1%
O=C1C(=O)c2c(nc3ccc(C(F)(F)F)cn23)-c2ccccc21,-96.3% (active),-41.9% (active),-97.3% (active),-22.7% (active),-94.8% (active),-78.7% (active),-96.5% (active),-97.4% (active),-97.1% (active),-79.5% (active)
C=C(C)[C@@H]1CC[C@]2(C(=O)n3ccnc3)CC[C@]3(C)[C@H](CC[C@@H]4[C@@]5(C)CCCNC(C)(C)[C@@H]5CC[C@]43C)[C@@H]12,37%,-38.4% (active),-74.4% (active),20.5%,10.8%,59.4%,-54.7% (active),24.6%,5.14% (active),-78.6% (active)
CCCS(=O)(=O)Nc1ccc(F)c(C(=O)c2c[nH]c3ncc(-c4ccc(OCCCC5CCCCN5)nc4)cc23)c1F (stereo not given),87.5%,30.1%,-25.7% (active),14.9%,63.9%,68.6%,75.7%,28.4%,-17% (active),-17.2% (active)
O=c1c2ccccc2oc2ccc(OCCCCCN3CCCCCC3)cc12,94.1%,21.3%,40.2%,77.6%,58.6%,79%,87.8%,79.4%,2.91% (active),31.5%
N#Cc1nc(-c2ccccc2)oc1S(=O)(=O)NCC(c1ccc(Cl)cc1)N1CCCCC1 (stereo not given),84.4%,8.67% (active),96.8%,89.3%,101%,78%,102%,87.5%,88.1%,76.4%
CCOC(=O)C1=C(C)n2nc(CC#N)c(C#N)c2NC1c1ccc(CC)cc1 (stereo not given),106%,106%,86.8%,87.5%,107%,99.1%,101%,110%,111%,91.5%
O=c1[nH]c(-c2cccc(F)c2)cc2cc(F)ccc12,30.1%,14.1%,73%,49.8%,9.93% (active),68.4%,8.3% (active),-1.4% (active),55.3%,20.3%
N#Cc1c(-c2ccc(F)cc2)c(C#N)c2c(C#N)c(N)nn2c1N,89.8%,106%,110%,102%,84.4%,93.3%,101%,90.8%,110%,105%
CSc1nc(-c2ccc(F)cc2)c(C#N)c(N2CCOCC2)n1,101%,92.9%,116%,92.5%,91.3%,93.5%,92.2%,94.9%,91.9%,107%
